# Data taken from PubChem BioAssay (NCI).
# Several values for one entry are separate records, joined by “and”; a condition that tells them apart may be missing. Equal entries are not always repeated. Compounds without any hit were thinned out: in the full panel of roughly 83,000, 20% have a hit.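 Negative percent growth values reflect cell death: -40 means 40% of the cells present at the start died, and -100 means all died.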 Activity calls are given as the source filed them. How the source made its calls: active means growth percent below 10; inactive means the rest.
# Legend:
# Test in all cases: NCI-60 one-dose screen, 48 h (100 = growth as untreated, 0 = no growth, -100 = all killed)
# [1] = system: MDA-MB-435 melanoma
# [2] = system: SW-620 colon
# [3] = system: MCF7 breast
# [4] = system: HCT-116 colon
# [5] = system: HCC-2998 colon
# [6] = system: KM12 colon
smiles,measurement,setting,value
CCOC(=O)[C@]1(Br)CC[C@@]1(Br)C(=O)OCC,growth,[1]; 10 µM,94.8% (inactive)
same,growth,[2]; 10 µM,76.2% (inactive)
same,growth,[3]; 10 µM,93.4% (inactive)
same,growth,[4]; 10 µM,88.9% (inactive)
same,growth,[5]; 10 µM,124% (inactive)
same,growth,[6]; 10 µM,142% (inactive)
Nc1nc(N)c2cc(Sc3ccc4ccccc4c3)ccc2n1,growth,[1]; 10 µM,33.8% (inactive)
same,growth,[2]; 10 µM,18.9% (inactive)
same,growth,[3]; 10 µM,25.2% (inactive)
same,growth,[4]; 10 µM,15.4% (inactive)
same,growth,[5]; 10 µM,-39.4% (active)
same,growth,[6]; 10 µM,23.8% (inactive)
COc1ccc(C(C#N)=C2C=CC(=NO)C=C2)cc1,growth,[1]; 10 µM,23.2% (inactive)
same,growth,[2]; 10 µM,12.1% (inactive)
same,growth,[3]; 10 µM,14.1% (inactive)
same,growth,[4]; 10 µM,-37.2% (active)
same,growth,[5]; 10 µM,105% (inactive)
same,growth,[6]; 10 µM,-24.7% (active)
O=Nc1ccc(Nc2ccccc2)cc1,growth,[1]; 10 µM,83.6% (inactive)
same,growth,[2]; 10 µM,70.1% (inactive)
same,growth,[3]; 10 µM,67.2% (inactive)
same,growth,[4]; 10 µM,78.4% (inactive)
same,growth,[5]; 10 µM,93.8% (inactive)
same,growth,[6]; 10 µM,93.3% (inactive)
O=C1c2cccc3cc([N+](=O)[O-])cc(c23)C(=O)N1CCN1CCCC1,growth,[1]; 10 µM,16.2% (inactive)
same,growth,[2]; 10 µM,-4.97% (active)
same,growth,[3]; 10 µM,1.22% (active)
same,growth,[4]; 10 µM,-37.6% (active)
same,growth,[5]; 10 µM,-69.6% (active)
same,growth,[6]; 10 µM,1.61% (active)
CC(=O)O[C@H]1C(=O)[C@@]2(C)[C@H]([C@H](OC(=O)c3ccccc3)[C@]3(O)C[C@H](OC(=O)[C@H](O)[C@@H](NC(=O)c4ccccc4)c4ccccc4)C(C)=C1C3(C)C)[C@]1(OC(C)=O)CO[C@@H]1C[C@@H]2O,growth,[1]; 0.01 µM,-84.7% (active)
same,growth,[1]; 2.5 µM,-41.9% (active)
same,growth,[1]; 5 µM,-19.9% (active)
same,growth,[1]; 10 µM,-4.97% (active) and -14.7% (active)
same,growth,[2]; 0.01 µM,24.4% (inactive)
same,growth,[2]; 2.5 µM,38.5% (inactive)
same,growth,[2]; 5 µM,50.3% (inactive)
same,growth,[2]; 10 µM,53.7% (inactive) and 53.5% (inactive)
same,growth,[3]; 0.01 µM,8.89% (active)
same,growth,[3]; 2.5 µM,14.3% (inactive)
same,growth,[3]; 5 µM,15.4% (inactive)
same,growth,[3]; 10 µM,15.4% (inactive) and 15.3% (inactive)
same,growth,[4]; 0.01 µM,6.56% (active)
same,growth,[4]; 2.5 µM,2.87% (active)
same,growth,[4]; 5 µM,6.48% (active)
same,growth,[4]; 10 µM,11.9% (inactive) and 8.9% (active)
same,growth,[5]; 0.01 µM,-65.6% (active)
same,growth,[5]; 2.5 µM,-10.3% (active)
same,growth,[5]; 5 µM,0.255% (active)
same,growth,[5]; 10 µM,-3.97% (active) and -21.4% (active)
same,growth,[6]; 0.01 µM,10.6% (inactive)
same,growth,[6]; 2.5 µM,1.85% (active)
same,growth,[6]; 5 µM,4.45% (active)
same,growth,[6]; 10 µM,2.94% (active) and 10.9% (inactive)
COc1ccc2oc(-c3ccc(Cl)cc3)c(N3CCN(C)CC3)c2c1,growth,[1]; 10 µM,-19.3% (active)
same,growth,[2]; 10 µM,0.0094% (active)
same,growth,[3]; 10 µM,-75.8% (active)
same,growth,[4]; 10 µM,22.4% (inactive)
same,growth,[5]; 10 µM,-12.4% (active)
same,growth,[6]; 10 µM,-46.6% (active)
COc1ccc2c(c1)[nH]c1c(/C=C/c3ccccc3)nccc12,growth,[1]; 10 µM,85% (inactive)
same,growth,[2]; 10 µM,72.1% (inactive)
same,growth,[3]; 10 µM,65.7% (inactive)
same,growth,[4]; 10 µM,29.9% (inactive)
same,growth,[5]; 10 µM,34.4% (inactive)
same,growth,[6]; 10 µM,71.1% (inactive)
COc1cccc(C(c2cc3c(cc2O)OCO3)N2CCOCC2)c1OC (configuration not stated),growth,[1]; 10 µM,98% (inactive)
same,growth,[2]; 10 µM,102% (inactive)
same,growth,[3]; 10 µM,96.5% (inactive)
same,growth,[4]; 10 µM,102% (inactive)
same,growth,[5]; 10 µM,113% (inactive)
same,growth,[6]; 10 µM,108% (inactive)
CC[C@@]1(OC(=O)CN(C)C)C(=O)OCc2c1cc1n(c2=O)Cc2cc3c(N)cccc3nc2-1,growth,[1]; 10 µM,-44.7% (active)
same,growth,[2]; 10 µM,3.83% (active)
same,growth,[3]; 10 µM,-1.34% (active)
same,growth,[4]; 10 µM,0.716% (active)
same,growth,[5]; 10 µM,-14.7% (active)
same,growth,[6]; 10 µM,0.253% (active)
Cc1c(-c2ccccc2)[nH]c2ccccc12,growth,[1]; 10 µM,111% (inactive)
same,growth,[2]; 10 µM,99.3% (inactive)
same,growth,[3]; 10 µM,79.7% (inactive)
same,growth,[4]; 10 µM,113% (inactive)
same,growth,[5]; 10 µM,102% (inactive)
same,growth,[6]; 10 µM,103% (inactive)
O=c1[nH]cc(/C=N\Nc2ccccc2)c(=O)[nH]1,growth,[1]; 10 µM,42.5% (inactive)
same,growth,[2]; 10 µM,46.6% (inactive)
same,growth,[3]; 10 µM,56.1% (inactive)
same,growth,[4]; 10 µM,57% (inactive)
same,growth,[5]; 10 µM,76.9% (inactive)
same,growth,[6]; 10 µM,37.9% (inactive)
CCC(C)(c1ccc(O)c(C)c1)c1ccc(O)c(C)c1,growth,[1]; 10 µM,78.8% (inactive)
same,growth,[2]; 10 µM,111% (inactive)
same,growth,[3]; 10 µM,111% (inactive)
same,growth,[4]; 10 µM,94% (inactive)
same,growth,[5]; 10 µM,107% (inactive)
same,growth,[6]; 10 µM,94.6% (inactive)
O=[N+]([O-])c1cc(S(=O)(=O)Nc2ccccc2)ccc1Cl,growth,[1]; 10 µM,98.6% (inactive)
same,growth,[2]; 10 µM,105% (inactive)
same,growth,[3]; 10 µM,84% (inactive)
same,growth,[4]; 10 µM,92.1% (inactive)
same,growth,[5]; 10 µM,90% (inactive)
same,growth,[6]; 10 µM,98.5% (inactive)
S=P(N1CC1)(N1CC1)N1CC1,growth,[1]; 10 µM,105% (inactive) and 97.2% (inactive)
same,growth,[1]; 100 µM,64.8% (inactive)
same,growth,[2]; 10 µM,110% (inactive) and 93.6% (inactive)
same,growth,[2]; 100 µM,73% (inactive)
same,growth,[3]; 10 µM,69.5% (inactive)
same,growth,[3]; 100 µM,29.3% (inactive)
same,growth,[4]; 10 µM,95.9% (inactive) and 73.8% (inactive)
same,growth,[4]; 100 µM,51.3% (inactive)
same,growth,[5]; 10 µM,109% (inactive)
same,growth,[5]; 100 µM,-5.61% (active)
same,growth,[6]; 10 µM,111% (inactive) and 104% (inactive)
same,growth,[6]; 100 µM,83% (inactive)
COc1cc(N)ccc1Nc1c2ccccc2nc2ccccc12,growth,[1]; 10 µM,87.9% (inactive)
same,growth,[2]; 10 µM,4.74% (active)
same,growth,[3]; 10 µM,12.5% (inactive)
same,growth,[4]; 10 µM,-88.5% (active)
same,growth,[5]; 10 µM,94.8% (inactive)
same,growth,[6]; 10 µM,36.2% (inactive)
ClCCn1c(CCl)nc2ccc(Cl)cc21,growth,[1]; 10 µM,-83% (active)
same,growth,[2]; 10 µM,-54.6% (active)
same,growth,[3]; 10 µM,-6.55% (active)
same,growth,[4]; 10 µM,-28.9% (active)
same,growth,[5]; 10 µM,-2.45% (active)
same,growth,[6]; 10 µM,-43% (active)
CN(C)CCNc1cccc2sc3ccc(O)cc3c(=O)c12,growth,[1]; 10 µM,29.3% (inactive)
same,growth,[2]; 10 µM,24.5% (inactive)
same,growth,[3]; 10 µM,27.8% (inactive)
same,growth,[4]; 10 µM,25.3% (inactive)
same,growth,[5]; 10 µM,17.9% (inactive)
same,growth,[6]; 10 µM,24.7% (inactive)
